“And” between values parts separate entries of the source, which are not always exact repeats. Equal values may be shown once. Out of some 110,000 compounds screened, about 190 (0.17%) were called active. Cut-off read from the data, not from the text of the source: active = inhibition above about 50%; inactive = the rest. The sample as a whole holds a higher share of actives than the screen did. Results with a measured potency or affinity are listed apart. Some compounds were tested as several samples or in several runs, with calls that do not always agree.
target: Dual specificity protein phosphatase 6 (Rattus norvegicus) (UniProt Q64346); assay: MKP-3 phosphatase inhibitors, primary screen, biochemical, rat enzyme, in vitro (AID 425); details: recombinant MKP-3 phosphatase activity, fluorescence; at 20 µM; stronger effect = higher value;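 note: plate controls were vehicle for no effect and reference inhibitor for full effect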
Sequence (Q64346 whole entry, looked up): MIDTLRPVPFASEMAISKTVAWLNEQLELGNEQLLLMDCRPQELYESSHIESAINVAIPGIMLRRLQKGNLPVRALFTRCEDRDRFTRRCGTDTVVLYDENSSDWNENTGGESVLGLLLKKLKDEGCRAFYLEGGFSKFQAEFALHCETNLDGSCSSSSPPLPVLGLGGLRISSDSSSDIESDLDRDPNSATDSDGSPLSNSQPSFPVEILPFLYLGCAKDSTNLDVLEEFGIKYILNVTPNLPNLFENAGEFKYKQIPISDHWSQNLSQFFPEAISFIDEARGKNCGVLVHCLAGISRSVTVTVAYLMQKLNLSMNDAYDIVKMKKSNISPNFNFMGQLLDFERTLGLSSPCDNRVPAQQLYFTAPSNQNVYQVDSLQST

inhibition, 102% (active) and -3.3% (inactive):
COc1ccc2noc3c2c1C(=O)c1ccccc1-3

inhibition, inactive:
Cc1cc(Nc2ccccc2)n(-c2ccccc2)n1 -6.8%
Oc1cccc(C=Nc2ccc(Cl)c(Cl)c2)c1 -1.5%
O=C(CN1C(=O)S/C(=C/c2ccccc2F)C1=O)Nc1ccccc1C(=O)O 6.5%
CCc1nnc(NC(=O)C2CC(=O)N(c3ccc(C)cc3)C2)s1 (centres undefined) -9.9%
CCN(CC)CCCNC(=O)c1cc2nc(-c3ccc([N+](=O)[O-])cc3)cc(C(F)(F)F)n2n1 1.9%
Cc1onc(-c2ccccc2Cl)c1C(=O)NCc1cccs1 5.5%
CCCC(=O)OCC(=O)Nc1cc(C(C)(C)C)nn1-c1ccccc1 -0.4%
O=C1C2=C(C(c3ccccc3)=NCCN2)C(c2ccc(O)cc2)N1c1ccccc1 (centres undefined) 0.2%
CC(=O)Nc1ccc(NC2=C(Cl)C(=O)c3ccccc3C2=O)cc1 3.8%
CC(=O)N(C1=C(Cl)C(=O)c2ccccc2C1=O)c1ccc(Br)cc1 21.1%
CC(c1nc2ccccc2n1C)C(O)c1ccccc1 (centres undefined) -0.3%
CCC(=O)N1CCc2cc(Br)cc(S(=O)(=O)N3CCN(C(=O)c4ccco4)CC3)c21 4.6%
Cc1cc(F)ccc1S(=O)(=O)Nc1c(C)n(C)n(-c2ccccc2)c1=O 6.3%
O=C(NCC1CCCO1)c1cc2nc(-c3ccco3)cc(C(F)(F)F)n2n1 (centres undefined) 0.3%
Cc1cc(/C=C2\C(=O)NC(=S)N(c3cccc(Cl)c3)C2=O)c(C)n1C -0.4%
O=C(NCC1CCCO1)c1ccc(Cl)cc1 (centres undefined) -0.2%
COC(=O)c1ccc(-c2ccc(/C=N\Nc3ccc([N+](=O)[O-])cn3)o2)cc1 5.2%
O=C(COc1ccccc1[N+](=O)[O-])Nc1ccc(-c2nc3ncccc3o2)cc1 16%
Cc1ccc(-c2nc(CS(=O)CC(=O)NCCC(C)C)c(C)o2)cc1 (centres undefined) -10.1%
COC(=O)c1ccccc1OCc1cccc(C)n1 -5.5%
COc1cc(F)ccc1S(=O)(=O)N1CCCCCC1 -0.1%
Cc1ccc(S(=O)(=O)/N=C2/C=C(S(=O)(=O)c3ccc(C)cc3)C(=O)c3ccccc32)cc1 20.6%
COc1ccc(/C=N/Nc2nnc(-c3ccccc3)c(-c3ccccc3)n2)cc1 0.6%
Cn1c(/C=C/c2cccnc2)nc2ccccc2c1=O -2.3%
O=C(c1ccco1)N1CCN(S(=O)(=O)c2ccc(Br)s2)CC1 -14.7%
O=C(CCNS(=O)(=O)c1ccccc1[N+](=O)[O-])Nc1ccc(I)cc1 2%
CC(C(=O)NCc1ccccn1)N1C(=O)c2ccccc2C1=O (centres undefined) -2.2%
Oc1ccc(C2Nc3ccc4ccccc4c3C3C=CCC32)cc1 (centres undefined) 2.7%
O=C(O)c1ccc(CN2CCOCC2)cc1 1.1%
CSc1nsc(SC)c1NC(=O)OCc1ccccc1 -3.9% and 1.7%
CC1=C/C(=N\OC2=C(O/N=C3/C=CC(=O)C(C)=C3)C(=O)c3ccccc3C2=O)C=CC1=O 42.8%
COc1cc(C=C2C(=O)c3ccccc3C2=O)cc(Br)c1OCC(=O)O 3.3%
CC(NC(=O)C(=O)NCC1CCNCC1)c1ccccc1 (centres undefined) 2.1%
COC(=O)c1ccc(-n2c(C)cc(/C=N/n3cnnc3)c2C)cc1 -6.7%
COc1cccc(C2C(C(=O)Nc3ccccc3)=C(C)N=C3SCC(=O)N32)c1 (centres undefined) 3.3%
Cc1ccc(N2CC(C(=O)Nc3ccc(N(C)C)cc3)CC2=O)cc1 (centres undefined) 2.6%
CCOCCOC(=O)c1cccc(NC(=O)/C=C/c2ccc(Cl)cc2Cl)c1 3.2%
O=C(NCCN1CCOCC1)c1cccc(S(=O)(=O)N2CCCCCC2)c1 -10.5%
CC(=O)c1ccc(NC(=O)c2ccc(-c3ccc(Br)cc3)o2)cc1 10.6%
CN=C(Nc1ccc(F)cc1)SC1CC(=O)N(c2ccccc2F)C1=O (centres undefined) 1.3%
COc1cc(Br)c(/C=C2/SC(=S)NC2=O)cc1OC -0.6%
CC(C)CCNC(=O)Cn1cc2c(n1)CCCCC2 -5.2%
COc1ccccc1N1C(=O)C2C3C=CC(O3)C2C1=O (centres undefined) -2.7%
O=C1/C(=C/c2ccc(-c3ccc(Cl)cc3C(=O)O)o2)Sc2ccccc21 7.4%
O=C1NC(=O)/C(=C\c2ccc(-c3ccc(C(=O)O)cc3)o2)S1 2.5%
COc1ccc(N=Cc2ccc(O)c(OC)c2)cc1 -0.9%
Cc1ccc2c(c1)c1nc3ccccc3nc1n2CCN1CCOCC1 1.9%
Cc1ccc(C)n1-c1ccc(CC(=O)O)cc1 25.5%
CCCCOC(=O)c1c(NC(=O)C2C3CCC(C3)C2C(=O)O)sc2c1CCCC2 (centres undefined) 0%
O=C(O)c1ccc(NC(=O)c2cc3cc(Br)ccc3oc2=O)cc1 3.5%

inhibition, active:
O=C1NC(=O)C(=Cc2ccc(-c3cccc(Br)c3)o2)C(=O)N1 52.6%
Cc1ccc(S(=O)(=O)Nc2cc(Sc3ncn[nH]3)c(O)c3ccccc23)cc1 56%
O=[N+]([O-])c1ccc(C=NC23CN4CN(CN(C4)C2)C3)s1 94.6%
Oc1cccc(C=Nc2ccccc2)c1O 120%
COc1cccc2c(Cl)c(CC=C(Cl)Cl)c(C)nc12 74.2%
Cc1ccc(C)n1-c1ccc(Cl)cc1C(=O)O 104%
Cc1ccc(C(=O)O)cc1-n1c(C)ccc1C 59%
CN1C(=O)NC(=O)/C(=C/c2ccc(-c3ccc(Cl)cc3Cl)o2)C1=O 66.9%
